TEAD-YAP block – TEAD-YAP interaction inhibition, primary screen, TEAD-YAP interaction inhibitor project, luminescence, HEK-TIYL cells. inhibition, % at 9.12 µM. 640,000 compounds, 1.4% hits. AID 1259422, 2018. TEAD-Gal4/YAP UAS-luciferase luminescence; in the data active = inhibition above about 32%
MITF inh – MITF inhibitors, primary screen, biochemical, AlphaScreen, human; Microphthalmia-associated transcription factor (Homo sapiens), O75030; AlphaScreen MITF homodimerization, bead proximity signal; inhibition, % at 2.6 µM; 650,000 compounds, 0.91% hits; AID 1259374, 2018; in the data active = inhibition above about 50%
FBW7 activator – FBW7 E3 ligase activators, primary screen, biochemical, AlphaScreen, human. F-box/WD repeat-containing protein 7 (Homo sapiens), Q969H0. AlphaScreen FBW7–phospho-cyclin E peptide binding, activator screen. normalized activity (activation), % at 26.1 µM. 650,000 compounds, 0.13% hits. AID 1259310, 2017; in the data active = normalized activity above about 1.9%;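 note: purified mutant Fbw7 with reduced substrate affinity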
Target sequence (Q969H0 whole entry, looked up): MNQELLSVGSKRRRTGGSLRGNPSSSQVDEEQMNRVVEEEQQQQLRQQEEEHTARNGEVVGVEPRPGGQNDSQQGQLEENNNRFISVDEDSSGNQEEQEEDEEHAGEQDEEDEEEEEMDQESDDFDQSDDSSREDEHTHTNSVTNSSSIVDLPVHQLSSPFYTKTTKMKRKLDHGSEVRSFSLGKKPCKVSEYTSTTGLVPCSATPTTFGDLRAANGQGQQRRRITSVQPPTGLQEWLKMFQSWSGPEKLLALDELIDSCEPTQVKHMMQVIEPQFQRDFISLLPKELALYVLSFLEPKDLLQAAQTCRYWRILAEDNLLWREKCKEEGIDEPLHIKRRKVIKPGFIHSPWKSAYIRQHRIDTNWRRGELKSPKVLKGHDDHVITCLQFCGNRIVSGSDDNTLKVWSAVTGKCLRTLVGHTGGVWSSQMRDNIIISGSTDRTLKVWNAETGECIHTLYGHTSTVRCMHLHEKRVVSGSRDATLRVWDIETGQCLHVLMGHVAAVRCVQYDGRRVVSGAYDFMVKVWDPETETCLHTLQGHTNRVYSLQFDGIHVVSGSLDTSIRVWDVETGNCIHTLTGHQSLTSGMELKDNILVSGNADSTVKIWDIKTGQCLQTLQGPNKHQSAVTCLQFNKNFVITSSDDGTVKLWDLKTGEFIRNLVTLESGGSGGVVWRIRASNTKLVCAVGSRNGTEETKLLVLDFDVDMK
GPR151 ag – activators of human GPR151, primary screen, cell-based, PathHunter beta-arrestin, luminescence; PathHunter beta-arrestin GPR151 cells; activation, % at 11.2 µM; 650,000 compounds, 1% hits; in the data active = activation above about 4.9%
MITF inh conf – MITF inhibitors, retest of hits, confirmation, biochemical, AlphaScreen, triplicate; AlphaScreen MITF homodimerization, biotin/His-MITF beads; inhibition, % at 2.6 µM; shares compounds with MITF inh; 4,700 compounds, 16% hits;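 active = inhibition above a cutoff derived from the DMSO control wells, cut at about 28% in these data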;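 note: inhibitors lower the bead chemiluminescence by keeping MITF from dimerizing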
AS interf ctr – AlphaScreen optical interference compounds, counter-screen for MITF inhibitor project, biochemical, triplicate; LysRS AlphaScreen counterscreen, signal interference; 4,700 compounds, 7.6% hits; inhibition, % at 2.6 µM; shares compounds with MITF inh; AID 1259376, 2018;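 active = inhibition above a cutoff derived from the DMSO control wells, cut at about 30% in these data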
Hits are given with their value; – = inactive; · = not tested or not shown. A selection: hits, their analogues and other compounds. The true share with any hit is near 3.5%.

SMILES	TEAD-YAP block	MITF inh	FBW7 activator	GPR151 ag	MITF inh conf	AS interf ctr
CCOC(=O)N1CCN(Cc2ccc(O)c3ncccc23)CC1	–	71	–	–	50	97
Cc1cc2c(c(=O)n1Cc1ccccc1)C(C(C)C)C(C#N)=C(N)O2 (stereo unspecified)	–	–	–	–	·	·
O=C(CNCCN1CCOCC1)Nc1ccc(OC(F)(F)F)cc1	–	60	–	–	–	–
CC(=O)Nc1ccc(CN2CCN(C)CC2)cc1	–	80	–	–	–	–
CCOC(=O)c1c(NC(=O)CN(C)C)sc(C)c1C	–	–	–	–	·	·
CN(C(=S)NC(=O)C1(C)CC1(Cl)Cl)c1ccccc1 (stereo unspecified)	–	51	–	–	–	–
CCOC(=O)c1c(NC(=O)C2CC2c2ccccc2)sc(C)c1C (stereo unspecified)	–	–	–	–	·	·
O=C(Nc1ccc(N2CCN(Cc3ccccc3)CC2)cc1)c1ccco1	–	–	–	–	·	·
Cc1[nH]c(=O)[nH]c1C(=O)CCCCC(=O)OCC(=O)Nc1ccccn1	–	115.6	–	–	118.2	97.4
COc1ccc(C(=O)n2nc(-c3ccco3)nc2N)cc1	–	80	–	–	78	49
Cc1cccc(NC(=O)C(C)N2Cc3ccccc3C2=O)n1 (stereo unspecified)	–	–	–	–	·	·
COc1cc(CN2CCN(Cc3ccccc3C)CC2)cc(OC)c1OC	–	64	–	–	–	–
Cc1cccc(C)c1NC(=O)CNCCCN1CCOCC1	–	88.0	–	–	–	–
COc1cc2c(=O)n(Cc3ccc(F)cc3)c(=O)n(Cc3ccc(F)cc3)c2cc1OC	–	–	–	–	·	·
Cc1ccccc1Cn1nc(C)c(NC(=O)CCCn2nc([N+](=O)[O-])cc2C)c1C	–	–	–	–	·	·
COc1ccccc1CN1CCOCC1	–	58	–	–	–	–
CC(=O)Nc1c2c(nn1-c1nc3ccccc3s1)CCC2	–	–	–	–	·	·
CC1(C)[C@@H](O)CC[C@]2(C)[C@H]3C(=O)C=C4[C@@H]5C[C@@](C)(C(=O)O)CC[C@]5(C)CC[C@@]4(C)[C@]3(C)CC[C@@H]12	–	–	–	–	·	·
CCOc1ccc(CN2CCN(C(=O)c3ccccc3OC)CC2)cc1	–	57	–	–	–	–
Cc1ccnc(Nc2ccc(NCCNC(=O)c3ccc(F)cc3Cl)nn2)c1	–	81	–	–	43	83
N#Cc1c(-c2ccc(F)cc2)cc(-c2cccs2)nc1SCc1ccccc1F	–	–	–	–	·	·
CN(C(=O)Cc1nc(N)n[nH]1)C1(C(=O)Nc2ccccc2)CCCCC1	–	64	–	–	92	101
CCOC(=O)C1=C(O)/C(=C/c2ccc(F)cc2)SC1=Nc1cccc(Cl)c1	–	–	–	–	·	·
COc1ccc(CCNCC(=O)Nc2ccccc2N2CCCCC2)cc1	–	60.7	–	–	–	–
COc1ccc(C2Nc3ccccc3S(=O)(=O)N2Cc2ccccc2)cc1[N+](=O)[O-] (stereo unspecified)	–	–	–	–	·	·
SMILES	TEAD-YAP block	MITF inh	FBW7 activator	GPR151 ag	MITF inh conf	AS interf ctr
CN(CC(=O)Nc1ccc(F)cc1)C(=O)Cn1nc(C(=O)O)c2ccccc2c1=O	–	–	–	–	·	·
CCC(CC)NC(=O)c1ccc(Cl)cc1[N+](=O)[O-]	–	74	–	–	–	–
CCc1nc2ccccc2c(NC(=O)CNC(C)(C)CC(C)(C)C)c1C	–	70.0	–	–	–	–
COc1ccc(CN2CCN(C3CC4CCC3C4)CC2)cc1OC (stereo unspecified)	–	63	–	–	–	–
CCN1CCN(C(=O)c2ccc(CS(=O)(=O)c3ccccc3OC)o2)CC1	–	–	–	–	·	·
COc1cccc(NC(=S)N(CCCN2CCC(C)CC2)Cc2cccs2)c1	–	79	–	–	–	–
O=[N+]([O-])c1cccc(N(CC2CO2)S(=O)(=O)c2ccccc2)c1 (stereo unspecified)	–	51	–	–	–	–
c1ccc(-c2nc(-c3ccncc3)cc(N3CCN(c4ccccn4)CC3)n2)cc1	–	–	–	–	·	·
O=C(NN1C(=O)c2ccccc2C1(O)Cc1ccccc1)c1ccccc1 (stereo unspecified)	–	–	–	–	·	·
Nc1nonc1-c1nc2ccccc2n1CC(=O)Nc1ccccc1-c1ccccc1	–	–	–	–	·	·
